Experimental data from ChEMBL document CHEMBL1157539, “Thousands of chemical starting points for antimalarial lead identification” (Nature, 2010).

Tests used:
Format in all cases: functional
[1] = system: Plasmodium falciparum; test: GSK_TCMDC: Inhibition of Plasmodium falciparum 3D7 in whole red blood cells, using parasite LDH activity as an index of growth. Test compounds present at 2uM
[2] = system: Plasmodium falciparum; test: GSK_TCMDC: Inhibition of Plasmodium falciparum Dd2 in whole red blood cells, using parasite LDH activity as an index of growth. Test compounds present at 2uM
[3] = system: HepG2; test: GSK_TCMDC: Percent inhibition of human HepG2 cell line. Test compounds present at 10uM.

Row | Structure (SMILES) | Inhibition [1] | Inhibition [2] | Inhibition [3]
1 | Nc1ccc(-c2nc3cc(Cc4ccc5[nH]c(-c6ccc(N)cc6)nc5c4)ccc3[nH]2)cc1 | 100% | 96% | 47%
2 | O=C(Cc1ccc(NC(=O)c2ccc(O)c(-c3ccc(Cl)c(Cl)c3)c2)cc1)NCc1cccc(C(F)(F)F)c1 | 95% | 28% | 0%
3 | CN(CC(=O)Nc1ccc(F)cc1)C(=O)c1ccc(-c2ccc(F)cc2)o1 | 89% | 84% | 3%
4 | OC1(c2ccc(Br)cc2)CCN(C2CCN(Cc3ccccc3)CC2)CC1 | 100% | 18% | 8%
5 | Cc1cc2ncn(-c3nccc(NCc4ccc(F)cc4)n3)c2cc1C.O=C(O)C(F)(F)F | 98% | 83% | 10%
6 | NC(=O)C1Cc2ccccc2CN1CC(=O)Nc1ccccc1Sc1ccccc1 (stereo not given) | 100% | 99% | 5%
7 | CC(C)(C)OC(=O)N[C@@H](Cc1ccccc1)C(=O)Nc1cccc(-c2cccc(NC(=O)[C@H](Cc3ccccc3)NC(=O)OC(C)(C)C)c2)c1 | 100% | 97% | 10%
8 | COc1cc(N)c(Cl)cc1C(=O)NC1CCC(NCC2CCCCC2)CC1.Cl (stereo not given) | 90% | 85% | 18%
9 | CCOC(=O)c1nc(-c2cc(Cl)nc(Cl)c2)[nH]c1NC(=S)NCCCN1CCOCC1 | 89% | 71% | 13%
10 | COc1ccc(CCNc2nc(NCc3ccccc3)c3cc(OC)c(OC)cc3n2)cc1OC | 100% | 91% | 46%
